Our source for the inhibition values is PubChem BioAssay AID2069 (Sanford-Burnham Center for Chemical Genomics, 2009).

The campaign covered roughly 1,200 compounds. About 210 (18%) were called active. No stated cut-off is given here; in the data, active means inhibition above about 30%; inactive means the rest. A selection follows.

The test can be described thus: HTRF signal interference by compounds, confirmation, artefact control for SUMOylation inhibitor project, biochemical, uHTS (AID 2069). As to conditions: HTRF interference counterscreen, fluorescence, at 35 µM, stronger effect = higher value.
As to `COc1ccc(-c2nc3ccncc3[nH]2)cc1OC`, the inhibition is 46.5% (active).
Regarding `COc1ccc(-n2c3nc4ccccc4nc3c3c(=N)oc(C)nc32)cc1`, the inhibition was -1.2% (inactive).
In the case of `COc1ccc(C=Nc2cccc3ncccc23)cc1`, the inhibition is -4.65% (inactive).
The same measure for `CN(C)CCCn1c(N)c(C#N)c2nc3ccccc3nc21`: 39.2% (active); for `O=c1cc2c(=O)oc3cc(O)c(O)oc3c2c(O)c1O`: -3.8% (inactive).
In the case of `COC(=O)c1cc(O)cc(OC)c1Oc1cc(C)cc(O)c1C(=O)O`, the inhibition was 11% (inactive).
With `Oc1ccc(/C=N/Nc2cc(N3CCCC3)nc(N3CCCC3)n2)cc1O`, the inhibition is 42.8% (active).
In the case of `CN(C)S(=O)(=O)c1cccc(-c2nn(-c3ccccc3)cc2/C=C2\SC(=S)NC2=O)c1`, the inhibition is -4% (inactive).
For `CCc1nc2sc(C(C)=O)c(N)c2c2c1CCCC2`, the inhibition was 9.65% (inactive).
As for `CCOCCCN1CN(Cc2ccco2)CNC1=S`, the inhibition is 39.1% (active).
Regarding `Cc1[nH][nH]c(=O)c1C(c1c(C)[nH][nH]c1=O)c1cn(Cc2ccc(F)cc2)c2ccccc12`, the inhibition is -43.9% (inactive).
Turning to `S=C(Nc1ccc2nsnc2c1)N1CCCCC1`, the inhibition was 16.2% (inactive).
Take `O=C(O)CSc1cc(C(=O)c2ccccc2O)cn2c(=O)c3c(-c4ccccc4)csc3nc12`: the inhibition is 7.6% (inactive).
The same measure for `Cc1c(N=C2C=CC(=O)c3ccccc32)c(=O)n(-c2ccccc2)n1C`: -29.4% (inactive).
The same measure for `S=C(Nc1ccc2nsnc2c1)N1CCCCCC1`: 6.8% (inactive); for `COc1ccc(/C=C/c2cc(C(=O)O)c3ccccc3n2)cc1`: 68.2% (active).
As to `NC(=O)CC(NC(=O)Cc1cccc2ccccc12)c1ccc(NC2CCCCCC2)c([N+](=O)[O-])c1` (stereo unspecified), the inhibition is 6.15% (inactive).
Consider `Cc1cc(NC(=O)CSc2nnc(Nc3ccccc3C)s2)no1`, for which the inhibition is -1.2% (inactive).
For `N#Cc1c(N)nc2c(c1-c1ccc3c(c1)OCO3)CCc1ccccc1-2`, the inhibition is 13.8% (inactive).
The same measure for `CCOc1ccc(C=Nc2cccc3ncccc23)cc1`: -2.35% (inactive).
For the compound `Cn1c(-c2ccc(C=O)s2)nc2c3ccccc3c3ccccc3c21`, the inhibition is 22.3% (inactive).
For the compound `CCCCC[C@H](O)/C=C/[C@@H]1[C@@H](C/C=C\CCCC(=O)OC)[C@@H](O)C[C@H]1O`, the inhibition was 23.6% (inactive).
With `O=C(CN1C(=O)CSC1=O)Nc1ccc(C(=O)O)cc1`, the inhibition is 1.7% (inactive).
As for `CC(=O)N1C(=S)NC(=O)/C1=C1/C(=O)N(CC(=O)Nc2cccc(C)c2)c2ccccc21`, the inhibition was 4.65% (inactive).
Regarding `Cc1ccc(NC(=O)Cn2c(O)c(N=NC(=O)c3cc4ccccc4cc3O)c3ccccc32)cc1`, the inhibition was 8.55% (inactive).
The same measure for `CC1CCCN(C2=C(NS(=O)(=O)c3ccc(Br)cc3)C(=O)c3ccccc3C2=O)C1` (stereo unspecified): -7.35% (inactive); for `Cc1cc(=O)oc2cc(OCc3ccc(C(=O)OCC(=O)Nc4ccc(N(C)C)cc4)cc3)ccc12`: 11.7% (inactive); for `COc1ccc(N2C3=C(CC4=C2CCCC4=O)C(=O)CCC3)cc1`: 18.1% (inactive).
As to `COc1cc2c(C#N)c(N3CCN(C)CC3)nc(N)c2c(N)n1`, the inhibition is 43.2% (active).
`COC(=O)/C(=C\Nc1ccc(Cl)cc1Cl)NC(=O)c1ccc(OC)cc1`: the inhibition was 0.3% (inactive).
As for `O=C(Nc1ccc2oc(-c3cccc4ccccc34)nc2c1)c1ncn[nH]1`, the inhibition is 16.2% (inactive).
On to `CC(=O)c1ccc2cccc3c2c1N=CN3C`, for which the inhibition is -3.4% (inactive).
`O=C(Cc1cc(=O)oc2cc(O)ccc12)NCC1CCC(C(=O)O)CC1` (stereo unspecified): the inhibition was 44.1% (active).
The same measure for `O=C(CC1CS(=O)(=O)CC1CC(=O)Oc1ccccc1F)Oc1ccccc1F` (stereo unspecified): 5.6% (inactive); for `CC(O)C(=O)N/N=C/c1cccc(Cl)c1Cl` (stereo unspecified): -5.5% (inactive).
The same measure for `C=CCn1c(SCC(=O)N2N=C(c3ccco3)CC2c2ccco2)nnc1-c1ccncc1` (stereo unspecified): -5.2% (inactive); for `N#Cc1c(N(CCO)CCO)nc(N)c2c(N)nc3c(c12)CC(=O)N3Cc1cccs1`: 25.1% (inactive); for `CC1=CC2(O)OCCN(CCO)C2=CC1=O` (stereo unspecified): 4.6% (inactive).
As to `COc1cccc(-c2[nH]nc3c2C(c2ccsc2)C(C#N)=C(N)O3)c1` (stereo unspecified), the inhibition was -11% (inactive).
The same measure for `N#Cc1c(NC(=O)CSc2ncnc3sccc23)oc(-c2ccco2)c1-c1ccco1`: 7.1% (inactive); for `COc1ccc(CN2C(=O)Cc3c2nc(N)c2c(N)nc(N4CCOCC4)c(C#N)c32)cc1`: 42.5% (active); for `Oc1ccc(N=Cc2ccc(OCc3ccccc3)cc2)cc1`: -5.35% (inactive).
The same measure for `COC(=O)c1cc2c(C)[nH]c(C)c2cc(C(=O)OC)c1=O`: 3.75% (inactive).
`CC(=O)c1ccc(-c2ccc(/C=C(/Sc3n[nH]c(C)n3)C(=O)O)o2)cc1`: the inhibition is -9.75% (inactive).
For `CCCC(=O)Nc1ccc2oc(-c3cncc(Br)c3)nc2c1`, the inhibition is 19.6% (inactive).
On to `CC(C)N1C(=O)CC(Nc2cccc3cccc(N)c23)C1=O` (stereo unspecified), for which the inhibition is -13.8% (inactive).
The same measure for `COc1ccc(OC)c(/C=C2\S/C(=N/NC(=O)c3ccc4ccccc4c3)NC2=O)c1`: 8.75% (inactive).
The same measure for `Cc1oc(-c2ccc(F)cc2)cc1-c1nn2c(-c3ccoc3C)nnc2s1`: -3.45% (inactive); for `CCn1c2ccccc2c2c3ncc4cccn4c3ccc21`: 31.1% (active); for `O=C(N=Nc1c(O)n(Cc2ccccc2)c2ccccc12)c1cc2ccccc2cc1O`: 10.8% (inactive).
As for `Cn1c(=O)cc(C(=O)N/N=C/c2ccc(Cl)cc2)[nH]c1=O`, the inhibition is -5.8% (inactive).
Consider `CC1CCN(CCCn2c(=S)[nH]c3ccc(N4CCOCC4)cc3c2=O)CC1`, for which the inhibition is 52.3% (active).
For `Cc1cc2n(n1)SC(Nc1cccc3ccccc13)N2` (stereo unspecified), the inhibition was -6.45% (inactive).
Take `Cc1cc(NC(=O)CSc2nc3cc(C(=O)NCCCOC(C)C)ccc3c(=O)n2Cc2ccco2)no1`: the inhibition was 6.6% (inactive).
The same measure for `N#CC(c1nc2ccccc2nc1N1CCCC1)S(=O)(=O)c1cccs1` (stereo unspecified): -0.1% (inactive); for `N#Cc1c(N(CCO)CCO)nc(N)c2c(N)nc3c(c12)CC(=O)N3CC1CCCO1` (stereo unspecified): 41.8% (active).
The same measure for `COc1cccc(C(=O)Nc2cccc(C(=O)NC3=NN(c4c(Cl)cc(Cl)cc4Cl)C(=O)C3)c2)c1`: -11.8% (inactive); for `CSc1ccc(-c2cc(=O)c3ccccc3o2)cc1`: 60.2% (active); for `CCCNC(=O)c1ccc2c(=O)c(O)c(-c3ccsc3)[nH]c2c1`: 46.5% (active).
In the case of `Nc1ccc2nc(-c3ccccc3)sc2c1`, the inhibition is 66% (active).
Take `COc1ccccc1CCNC(=O)CSc1ccc(-c2ccco2)nn1`: the inhibition is 14.2% (inactive).
